# In the supplement of paper PMC4022240:
# ± gives the standard deviation.
# T1: HaloTag-ATRX ADD domain (163-292)
# T1 chain: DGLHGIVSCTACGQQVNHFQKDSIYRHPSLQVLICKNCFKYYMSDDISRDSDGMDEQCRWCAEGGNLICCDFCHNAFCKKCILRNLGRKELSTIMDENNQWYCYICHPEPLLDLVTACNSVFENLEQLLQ
# B1: H3 20-32 L A T K A A Rcit Kme3 S A P A T (peptide)
# chain: LATKAARKSAPAT
# B2: H3 20-32 L A T K A A Rme2a Kme3 S A P A T (peptide)
# chain: LATKAARKSAPAT
# B3: H3 20-32 L A T K A A Rme2s K S A P A T (peptide)
# chain: LATKAARKSAPAT
# B4: H3 20-32 L A T K A A Rme Kme S A P A T (peptide)
# chain: LATKAARKSAPAT
# B5: H3 20-32 L A T K A A Rme2s Kme2 S A P A T (peptide)
# chain: LATKAARKSAPAT
# B6: H3 20-32 L A T K A A Rme2s Kac S A P A T (peptide)
# chain: LATKAARKSAPAT
# B7: H3 20-32 L A T K A A Rme2s Kme3 S A P A T (peptide)
# chain: LATKAARKSAPAT
# B8: H3 20-32 L A T K A A Rme2a K S A P A T (peptide)
# chain: LATKAARKSAPAT
# B9: H3 20-32 L A T K A A R K Sph A P A T (peptide)
# chain: LATKAARKSAPAT
# B10: H3 20-32 L A T K A A Rme2a Kme S A P A T (peptide)
# chain: LATKAARKSAPAT
# What was measured:
# Experiment in all cases: peptide microarray binding signal (635 nm), min-max normalized on array (fraction of array maximum); higher = stronger binding
# Conditions in all cases: peptide region: H3 20-32
# [1] = biological target: T1, HaloTag-ATRX ADD domain (163-292)
# Outline: (§1)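 Arrays carried histone 13-mer peptide–cellulose conjugates printed in triplicate on nitrocellulose alongside a Cy3 tracer. After overnight blocking at 4°C, they were incubated for 1 h at 4°C with biotin-labelled HaloTag reader fusions (10 nM to 1 μM) plus streptavidin-Alexa Fluor 647, or with rabbit histone antibodies (1:10,000 to 1:2,000) plus anti-rabbit Alexa 647. Scanning on an Axon GenePix 4000B used 635 nm for signal and 532 nm for misprints. The binding signal reported is each triplicate's mean spot intensity after per-library min-max scaling.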
# [2] = biological target: HaloTag-ING2 PHD (mouse Ing2 200-280)
# Outline: as §1
# [3] = biological target: anti-H3K4me3 antibody ab8580
# Outline: as §1
# [4] = biological target: anti-H3K9me3 antibody ab8898
# Outline: as §1
# [5] = peptide modifications: H3R26cit H3K27me3, binder concentration: 1:2,000 dilution
# [6] = peptide modifications: H3R26cit H3K27me3, binder concentration: 1:10,000 dilution
# [7] = peptide modifications: H3R26me2a H3K27me3, binder concentration: 1:2,000 dilution
# [8] = peptide modifications: H3R26me2a H3K27me3, binder concentration: 1:10,000 dilution
# [9] = peptide modifications: H3R26me2s, binder concentration: 1:2,000 dilution
# [10] = peptide modifications: H3R26me2s, binder concentration: 1:10,000 dilution
# [11] = peptide modifications: H3R26me1 H3K27me1, binder concentration: 1:2,000 dilution
# [12] = peptide modifications: H3R26me1 H3K27me1, binder concentration: 1:10,000 dilution
# [13] = peptide modifications: H3R26me2s H3K27me2, binder concentration: 1:2,000 dilution
# [14] = peptide modifications: H3R26me2s H3K27me2, binder concentration: 1:10,000 dilution
# [15] = peptide modifications: H3R26me2s H3K27ac, binder concentration: 1:2,000 dilution
# [16] = peptide modifications: H3R26me2s H3K27ac, binder concentration: 1:10,000 dilution
# [17] = peptide modifications: H3R26me2s H3K27me3, binder concentration: 1:2,000 dilution
# [18] = peptide modifications: H3R26me2s H3K27me3, binder concentration: 1:10,000 dilution
# [19] = peptide modifications: H3R26me2a, binder concentration: 1:2,000 dilution
# [20] = peptide modifications: H3R26me2a, binder concentration: 1:10,000 dilution
# [21] = peptide modifications: H3S28ph, binder concentration: 1:2,000 dilution
# [22] = peptide modifications: H3S28ph, binder concentration: 1:10,000 dilution
# [23] = peptide modifications: H3R26me2a H3K27me1, binder concentration: 1:2,000 dilution
# [24] = peptide modifications: H3R26me2a H3K27me1, binder concentration: 1:10,000 dilution
binder,measurement,setting,value
B1,peptide microarray binding signal,"[1]; peptide modifications: H3R26cit H3K27me3, binder concentration: 50 nM",0.00564 ± 0.00031
same,peptide microarray binding signal,"[1]; peptide modifications: H3R26cit H3K27me3, binder concentration: 500 nM",0.00676 ± 0.00027
same,peptide microarray binding signal,"[2]; peptide modifications: H3R26cit H3K27me3, binder concentration: 10 nM",0.0135 ± 0.00085
same,peptide microarray binding signal,"[2]; peptide modifications: H3R26cit H3K27me3, binder concentration: 100 nM",0.0188 ± 0.00063
same,peptide microarray binding signal,[3]; [5],0.0286 ± 0.0025
same,peptide microarray binding signal,[3]; [6],0.0204 ± 0.00089
same,peptide microarray binding signal,[4]; [5],0.0791 ± 0.0015
same,peptide microarray binding signal,[4]; [6],0.05 ± 0.006
B2,peptide microarray binding signal,"[1]; peptide modifications: H3R26me2a H3K27me3, binder concentration: 50 nM",0.00539 ± 0.00011
same,peptide microarray binding signal,"[1]; peptide modifications: H3R26me2a H3K27me3, binder concentration: 500 nM",0.0116
same,peptide microarray binding signal,"[2]; peptide modifications: H3R26me2a H3K27me3, binder concentration: 10 nM",0.0206 ± 0.0011
same,peptide microarray binding signal,"[2]; peptide modifications: H3R26me2a H3K27me3, binder concentration: 100 nM",0.0261 ± 0.0021
same,peptide microarray binding signal,[3]; [7],0.0393 ± 0.004
same,peptide microarray binding signal,[3]; [8],0.0294 ± 0.0026
same,peptide microarray binding signal,[4]; [7],0.0809 ± 0.0092
same,peptide microarray binding signal,[4]; [8],0.052 ± 0.0034
B3,peptide microarray binding signal,"[1]; peptide modifications: H3R26me2s, binder concentration: 50 nM",0.00668 ± 0.00025
same,peptide microarray binding signal,"[1]; peptide modifications: H3R26me2s, binder concentration: 500 nM",0.01295 ± 0.0001
same,peptide microarray binding signal,"[2]; peptide modifications: H3R26me2s, binder concentration: 10 nM",0.0106 ± 0.00025
same,peptide microarray binding signal,"[2]; peptide modifications: H3R26me2s, binder concentration: 100 nM",0.0116 ± 0.00039
same,peptide microarray binding signal,[3]; [9],0.00451 ± 0.00012
same,peptide microarray binding signal,[3]; [10],0.00479 ± 0.00014
same,peptide microarray binding signal,[4]; [9],0.0047 ± 0.00025
same,peptide microarray binding signal,[4]; [10],0.00329 ± 9.9e-05
B4,peptide microarray binding signal,"[1]; peptide modifications: H3R26me1 H3K27me1, binder concentration: 50 nM",0.00489 ± 4.8e-05
same,peptide microarray binding signal,"[1]; peptide modifications: H3R26me1 H3K27me1, binder concentration: 500 nM",0.00657 ± 0.0021
same,peptide microarray binding signal,"[2]; peptide modifications: H3R26me1 H3K27me1, binder concentration: 10 nM",0.00794
same,peptide microarray binding signal,"[2]; peptide modifications: H3R26me1 H3K27me1, binder concentration: 100 nM",0.0109 ± 0.00039
same,peptide microarray binding signal,[3]; [11],0.00355 ± 0.00035
same,peptide microarray binding signal,[3]; [12],0.00474 ± 0.00018
same,peptide microarray binding signal,[4]; [11],0.0024 ± 8.4e-05
same,peptide microarray binding signal,[4]; [12],0.001557 ± 1.5e-05
B5,peptide microarray binding signal,"[1]; peptide modifications: H3R26me2s H3K27me2, binder concentration: 50 nM",0.00351 ± 3.8e-05
same,peptide microarray binding signal,"[1]; peptide modifications: H3R26me2s H3K27me2, binder concentration: 500 nM",0.00129 ± 2.1e-05
same,peptide microarray binding signal,"[2]; peptide modifications: H3R26me2s H3K27me2, binder concentration: 10 nM",0.003342 ± 1.8e-05
same,peptide microarray binding signal,"[2]; peptide modifications: H3R26me2s H3K27me2, binder concentration: 100 nM",0.00312 ± 7.5e-05
same,peptide microarray binding signal,[3]; [13],0.00128 ± 2e-05
same,peptide microarray binding signal,[3]; [14],0.00114 ± 2.3e-05
same,peptide microarray binding signal,[4]; [13],0.000725 ± 1.1e-05
same,peptide microarray binding signal,[4]; [14],0.000865 ± 9e-06
B6,peptide microarray binding signal,"[1]; peptide modifications: H3R26me2s H3K27ac, binder concentration: 50 nM",0.00495 ± 0.00035
same,peptide microarray binding signal,"[1]; peptide modifications: H3R26me2s H3K27ac, binder concentration: 500 nM",0.00714 ± 0.00025
same,peptide microarray binding signal,"[2]; peptide modifications: H3R26me2s H3K27ac, binder concentration: 10 nM",0.0155 ± 0.00088
same,peptide microarray binding signal,"[2]; peptide modifications: H3R26me2s H3K27ac, binder concentration: 100 nM",0.0127 ± 0.00058
same,peptide microarray binding signal,[3]; [15],0.00574 ± 0.0007
same,peptide microarray binding signal,[3]; [16],0.00491 ± 7.1e-05
same,peptide microarray binding signal,[4]; [15],0.0064 ± 0.0001
same,peptide microarray binding signal,[4]; [16],0.00715 ± 0.0006
B7,peptide microarray binding signal,"[1]; peptide modifications: H3R26me2s H3K27me3, binder concentration: 50 nM",0.00342 ± 5.6e-05
same,peptide microarray binding signal,"[1]; peptide modifications: H3R26me2s H3K27me3, binder concentration: 500 nM",0.003095 ± 2.4e-05
same,peptide microarray binding signal,"[2]; peptide modifications: H3R26me2s H3K27me3, binder concentration: 10 nM",0.00889 ± 0.00023
same,peptide microarray binding signal,"[2]; peptide modifications: H3R26me2s H3K27me3, binder concentration: 100 nM",0.00808 ± 0.00038
same,peptide microarray binding signal,[3]; [17],0.0443 ± 0.0026
same,peptide microarray binding signal,[3]; [18],0.0353 ± 0.0044
same,peptide microarray binding signal,[4]; [17],0.082 ± 0.006
same,peptide microarray binding signal,[4]; [18],0.0554 ± 0.0085
B8,peptide microarray binding signal,"[1]; peptide modifications: H3R26me2a, binder concentration: 50 nM",0.00357 ± 0.0001
same,peptide microarray binding signal,"[1]; peptide modifications: H3R26me2a, binder concentration: 500 nM",0.00624 ± 0.00038
same,peptide microarray binding signal,"[2]; peptide modifications: H3R26me2a, binder concentration: 10 nM",0.00806 ± 0.00052
same,peptide microarray binding signal,"[2]; peptide modifications: H3R26me2a, binder concentration: 100 nM",0.0122 ± 0.0012
same,peptide microarray binding signal,[3]; [19],0.00525 ± 0.00065
same,peptide microarray binding signal,[3]; [20],0.004907 ± 3.6e-05
same,peptide microarray binding signal,[4]; [19],0.00334 ± 0.00044
same,peptide microarray binding signal,[4]; [20],0.00294 ± 6.7e-05
B9,peptide microarray binding signal,"[1]; peptide modifications: H3S28ph, binder concentration: 50 nM",0.013 ± 0.00031
same,peptide microarray binding signal,"[1]; peptide modifications: H3S28ph, binder concentration: 500 nM",0.00843 ± 0.0004
same,peptide microarray binding signal,"[2]; peptide modifications: H3S28ph, binder concentration: 10 nM",0.01074 ± 4.2e-05
same,peptide microarray binding signal,"[2]; peptide modifications: H3S28ph, binder concentration: 100 nM",0.0104 ± 0.00034
same,peptide microarray binding signal,[3]; [21],0.001057 ± 8.9e-06
same,peptide microarray binding signal,[3]; [22],0.00126
same,peptide microarray binding signal,[4]; [21],0.00116 ± 2.3e-05
same,peptide microarray binding signal,[4]; [22],0.00144 ± 2.8e-05
B10,peptide microarray binding signal,"[1]; peptide modifications: H3R26me2a H3K27me1, binder concentration: 50 nM",0.00489 ± 1.8e-05
same,peptide microarray binding signal,"[1]; peptide modifications: H3R26me2a H3K27me1, binder concentration: 500 nM",0.00571 ± 0.00016
same,peptide microarray binding signal,"[2]; peptide modifications: H3R26me2a H3K27me1, binder concentration: 10 nM",0.0113
same,peptide microarray binding signal,"[2]; peptide modifications: H3R26me2a H3K27me1, binder concentration: 100 nM",0.0169 ± 0.00094
same,peptide microarray binding signal,[3]; [23],0.00704 ± 0.00042
same,peptide microarray binding signal,[3]; [24],0.00879 ± 0.00091
same,peptide microarray binding signal,[4]; [23],0.00356 ± 0.00021
same,peptide microarray binding signal,[4]; [24],0.00236 ± 3.7e-05
